Screening data as filed in PubChem BioAssay.
Tau fibril FP: blocks human tau fibril formation measured by polarization; K18 P301L tau heparin fibrillization, Alexa594 FP, 6 h; Potency, µM (titrated, usually from 57.7 µM), inactives show at the highest dose activity, negative = inhibition, actives largely listed as inhibitors; hit rate 0.39% among 280,000; active = well fitted curve in the direction sought with a large enough effect; inconclusive = small, poorly fitted or top-dose-only effect, or another doubt; inactive = no such curve, though single readings can be large; an effect the other way counts as inactive or inconclusive; note: nearly all actives have a fitted effect of over 55% in size
Target sequence (P10636 561-689 P618L limits assumed): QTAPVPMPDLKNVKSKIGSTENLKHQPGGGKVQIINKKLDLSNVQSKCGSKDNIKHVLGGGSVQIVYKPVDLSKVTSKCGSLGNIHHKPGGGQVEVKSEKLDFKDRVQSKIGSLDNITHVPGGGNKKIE
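FP of Alexa 594-tau after heparin (20 uM) induction. Substrate: human K18 P301L, 15 uM unlabeled, 0.24 uM labeled. Buffer 100 mM sodium acetate pH 7. 6 hr, 37 C.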
KDM4E inh: JMJD2E (human) inhibition. B2RXH2. JMJD2E catalytic domain, FDH-coupled NADH fluorescence (FDH is formaldehyde dehydrogenase). Potency, µM (highest dose often 57.1 µM), inactives show at the top dose activity change, negative = inhibition, most hits filed as inhibitors. hit rate 1.6% among 230,000. AID 2147;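 note: 0% = wells with enzyme and -100% = buffer wells without enzyme; nearly all actives have a fitted effect of over 50% in size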
Target sequence (B2RXH2 1-337 limits assumed): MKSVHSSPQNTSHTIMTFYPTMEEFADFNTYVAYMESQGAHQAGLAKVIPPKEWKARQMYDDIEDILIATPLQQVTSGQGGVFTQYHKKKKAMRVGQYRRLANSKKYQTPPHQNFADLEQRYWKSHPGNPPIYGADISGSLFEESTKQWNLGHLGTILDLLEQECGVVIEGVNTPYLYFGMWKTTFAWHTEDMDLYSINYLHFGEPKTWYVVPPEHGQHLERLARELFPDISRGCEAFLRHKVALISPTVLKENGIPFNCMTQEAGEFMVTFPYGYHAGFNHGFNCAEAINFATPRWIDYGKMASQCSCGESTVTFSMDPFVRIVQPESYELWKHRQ
Tau ThT inhib: blocks human tau fibril formation measured by thioflavin T; P10636; Potency, µM (series often up to 57.4 µM), for inactives: at the highest dose activity, negative = inhibition, most hits filed as inhibitors; AID 1460; hit rate 2.1% among 270,000; recombinant tau K18 P301L, heparin-induced fibrillization, ThT fluorescence; active = well fitted curve in the direction sought with a large enough effect; inconclusive = small, poorly fitted or top-dose-only effect, or another doubt; inactive = no such curve, though single readings can be large; an effect the other way counts as inactive or inconclusive; note: nearly all actives have a fitted effect of over 55% in size
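Heparin-induced (20 uM) aggregation of recombinant human K18 P301L tau, 15 uM unlabeled with 0.24 uM labeled, pH 7 acetate buffer, 6 hr at 37 C with compound. Fibrils quantified by 30 uM ThT fluorescence after 1 hr ambient incubation.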
HPGD inh: HPGD (human) dehydrogenase inhibition. P15428. purified HPGD, NADH fluorescence kinetic, PGE2 substrate. Potency, µM, for the others: top-dose activity change, negative = inhibition, hits mostly inhibitors. hit rate 4.3% among 150,000. AID 894
Target sequence (P15428 whole entry, looked up): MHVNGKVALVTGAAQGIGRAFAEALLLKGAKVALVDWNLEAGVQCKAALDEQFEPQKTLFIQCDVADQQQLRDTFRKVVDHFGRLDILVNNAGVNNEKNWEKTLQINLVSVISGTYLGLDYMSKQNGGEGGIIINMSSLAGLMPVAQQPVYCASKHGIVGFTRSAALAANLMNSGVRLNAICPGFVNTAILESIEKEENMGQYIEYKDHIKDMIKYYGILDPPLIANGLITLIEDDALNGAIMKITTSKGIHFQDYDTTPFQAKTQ
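20 nM HPGD preincubated 15 min at room temperature with compound in 50 mM Tris-HCl pH 8, 0.01% Tween 20. Started with 1 mM NAD+ and 30 uM prostaglandin E2; NADH fluorescence (360/450 nm) read 5 times over 30-s intervals, last minus first.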
Tau fluor counter: counter-screen for tau fibril formation inhibitors; Potency, µM (titrated, usually from 57.7 µM), inactives show top-dose activity change, negative = decrease; hit rate 0.93% among 280,000; AID 1463; tau K18 P301L (four-repeat tau fragment) Alexa594 fluorescence, heparin fibrillization; active = well fitted curve in the direction sought with a large enough effect; inconclusive = small, poorly fitted or top-dose-only effect, or another doubt; inactive = no such curve, though single readings can be large; an effect the other way counts as inactive or inconclusive; note: nearly all actives have a fitted effect of over 55% in size
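Human K18 P301L tau (15 uM unlabeled plus 0.24 uM Alexa 594-labeled, final) in 100 mM sodium acetate pH 7 was mixed with compound and 20 uM heparin and incubated 6 hr at 37 C.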
ALDH1A1 block: blocks purified human ALDH1A1 activity; Purified ALDH1A1, NADH fluorescence, propionaldehyde substrate; Potency, µM (doses to about 75.3 µM), inactives show at the top dose activity, negative = inhibition, usual class: inhibitors; hit rate 7.3% among 220,000;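 note: plate controls were no enzyme wells and a reference inhibitor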
Numbers without * were called inactive; [ ] = dose if it differs, or a comment. In the library only some 9.9% were active in any assay of this set; here they are far more common. Unless noted, calls come from the whole dose curve; as a rule, active = well fitted inhibition curve with a large enough effect (not every such curve was filed as active); inconclusive = small, poorly fitted or top-dose-only effect, or another doubt; inactive = no such curve, though single readings can be large or run the other way. Unless noted, % is set by controls: 0 for no effect and ±100 for the full control effect; potency is the fitted concentration of half-maximal effect.

How did O=C(Nc1nc(-c2ccc([N+](=O)[O-])cc2)cs1)c1c(F)cccc1F do in these assays?
Tau fibril FP: 1%; KDM4E inh: 12%; Tau ThT inhib: -2%; Tau fluor counter: -2%; ALDH1A1 block: 4%

How did O=C(NC(=S)Nc1ccc(S(=O)(=O)Nc2nccs2)cc1)c1ccc(F)c(F)c1 do in these assays?
Tau fibril FP: 2%; KDM4E inh: 6%; Tau ThT inhib: -2%; HPGD inh: -7%; Tau fluor counter: -13%; ALDH1A1 block: 25µM*

Results for COCCCNC(=O)c1ccc(-n2c(-c3ccccc3)cc3c2CCCC3)cc1 ?
Tau fibril FP: inconclusive; Tau ThT inhib: -11%; Tau fluor counter: -24%

Results for Nc1cc(N)nc(CS)n1 ?
Tau fibril FP: inconclusive; KDM4E inh: 0%; Tau ThT inhib: -9%; Tau fluor counter: -5%

What do the screens show for `Cc1ccc(NC(=O)Cn2c(=O)n(-c3ccc(C)cc3)c(=O)c3c2cnn3C)cc1`?
Tau fibril FP: -3%; Tau ThT inhib: -1%; Tau fluor counter: -14%

What do the screens show for `CCN(CC)S(=O)(=O)c1ccc(C(=O)NCc2n[nH]c(=S)n2-c2ccccc2OC)cc1`?
Tau fibril FP: -2%; KDM4E inh: 8%; Tau ThT inhib: -3%; HPGD inh: -13%; Tau fluor counter: -1%; ALDH1A1 block: inconclusive

What do the screens show for `COc1ccc2c(c1)[nH]c1c(N3CCN(Cc4ccc5c(c4)OCO5)CC3)ncnc12`?
Tau fibril FP: 4%; KDM4E inh: inconclusive; Tau ThT inhib: inconclusive; HPGD inh: inconclusive; Tau fluor counter: 16µM*[quencher]; ALDH1A1 block: -6%

Results for O=C(CSc1n[nH]c(=O)[nH]c1=O)c1cccc([N+](=O)[O-])c1 ?
Tau fibril FP: -8%; KDM4E inh: 4%; Tau ThT inhib: -17%; Tau fluor counter: -14%; ALDH1A1 block: inconclusive

What do the screens show for `Cc1cc(N)n2ncc(-c3ccccc3)c2n1`?
Tau fibril FP: 4%; KDM4E inh: inconclusive; Tau ThT inhib: inconclusive; HPGD inh: inconclusive; Tau fluor counter: inconclusive; ALDH1A1 block: inconclusive

Results for CC(=O)c1cc(-c2ccccc2)n(CC(=O)NCCc2ccc(C)cc2)c1C ?
Tau fibril FP: -12%; Tau ThT inhib: 3%; Tau fluor counter: -9%

How did O=C(N/N=C(\CC(=O)c1cccs1)C(F)(F)F)c1cccnc1 do in these assays?
Tau fibril FP: 4%; KDM4E inh: inconclusive; Tau ThT inhib: inconclusive; Tau fluor counter: -17%; ALDH1A1 block: 20µM*

What do the screens show for `Cc1cc(C)c2nc3s/c(=C/c4ccccc4)c(=O)n3c2c1`?
Tau fibril FP: inconclusive; KDM4E inh: 0%; Tau ThT inhib: 28µM*; HPGD inh: 5µM*; Tau fluor counter: -24%; ALDH1A1 block: 3.2µM*

Results for O=C(N/N=C/c1ccc(-c2cccc([N+](=O)[O-])c2)o1)c1ccc([N+](=O)[O-])cc1 ?
Tau fibril FP: 10%; KDM4E inh: -7%; Tau ThT inhib: 5.6µM*; Tau fluor counter: inconclusive; ALDH1A1 block: 1%

What do the screens show for `COc1cc(/C=N/Nc2nc3ccccc3s2)ccc1OC(=O)c1ccccc1F`?
Tau fibril FP: 12%; KDM4E inh: -1%; Tau ThT inhib: inconclusive; HPGD inh: -28%; Tau fluor counter: 7.1µM*[quencher]; ALDH1A1 block: 0%

What do the screens show for `CCOc1ccc2nc(NC(=O)CSc3nnnn3C3CCCCC3)sc2c1`?
Tau fibril FP: -3%; KDM4E inh: inconclusive; Tau ThT inhib: -9%; HPGD inh: -28%; Tau fluor counter: inconclusive; ALDH1A1 block: 8.9µM*

What do the screens show for `CC(C)c1ccc(/C=N/Nc2ccc(C(=O)O)cc2)cc1`?
Tau fibril FP: 8%; KDM4E inh: -9%; Tau ThT inhib: inconclusive; HPGD inh: 14µM*; Tau fluor counter: -13%; ALDH1A1 block: inconclusive

How did Cc1nc(N=Nc2cc(S(=O)(=O)O)c3cc([N+](=O)[O-])cc(S(=O)(=O)O)c3c2)c(COP(=O)(O)O)c(C=O)c1O do in these assays?
Tau fibril FP: 20µM*; KDM4E inh: 7.9µM*; Tau ThT inhib: 8.9µM*; HPGD inh: inconclusive; Tau fluor counter: 14µM*[quencher]; ALDH1A1 block: inconclusive

How did CCOc1ccc(-c2nc[nH]c2[N+](=O)[O-])cc1 do in these assays?
Tau fibril FP: -6%; KDM4E inh: 1%; Tau ThT inhib: -6%; Tau fluor counter: -5%; ALDH1A1 block: 3%

What do the screens show for `COc1cc(C)c(CNc2cccc(C)c2)cc1C`?
Tau fibril FP: 3%; KDM4E inh: -2%; Tau ThT inhib: 4%; HPGD inh: -22%; Tau fluor counter: -3%; ALDH1A1 block: 14µM*

What do the screens show for `Cc1ccc(Nc2nc(C3CC3)cs2)cc1`?
Tau fibril FP: 6%; KDM4E inh: -8%; Tau ThT inhib: inconclusive; HPGD inh: -16%; Tau fluor counter: inconclusive; ALDH1A1 block: inconclusive

What do the screens show for `COCC1CCN(Cc2nc(-c3cccs3)no2)C1` (stereo not given)?
Tau fibril FP: -8%; KDM4E inh: 1%; Tau ThT inhib: inconclusive; Tau fluor counter: 10%[2.34 µM]; ALDH1A1 block: 28µM*

What do the screens show for `O=C(N/N=C/c1cn(Cc2ccccc2)c2ccccc12)c1ccncc1`?
Tau fibril FP: 14%; KDM4E inh: -5%; Tau ThT inhib: inconclusive; Tau fluor counter: 25µM*[quencher]; ALDH1A1 block: 14µM*

How did COCC(=O)N1CCC2(CCCN(C(c3ccccc3)c3ccccc3)C2)CC1 do in these assays?
HPGD inh: -11%; ALDH1A1 block: 11%

What do the screens show for `Cc1cccc(NC(=O)C2CCN(S(=O)(=O)c3ccc4[nH]c5c(c4c3)CCCCC5)CC2)c1`?
Tau fibril FP: -4%; Tau ThT inhib: 7%; Tau fluor counter: inconclusive

Results for CCOc1ccc(N=C2NC(=O)S/C2=C\c2ccc(Cl)cc2)cc1 ?
Tau fibril FP: -9%; KDM4E inh: -2%; Tau ThT inhib: inconclusive; HPGD inh: -16%; Tau fluor counter: -21%; ALDH1A1 block: 2%

How did CC(C)CC1C(C#N)=C(N)SC(N)=C1C#N do in these assays?
Tau fibril FP: -3%; KDM4E inh: inconclusive; Tau ThT inhib: -14%; HPGD inh: 32µM*; Tau fluor counter: -5%; ALDH1A1 block: 3.5µM*

What do the screens show for `CNC(=O)C1CCC(Cn2c(=O)c3sccc3n(Cc3ccc(F)cc3)c2=O)CC1` (stereo not given)?
Tau fibril FP: -4%; Tau ThT inhib: -4%; Tau fluor counter: -2%
